Test system: MET
Settings: concentration: 1 μM,replicates: in singlicate; n = 1
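Also: KINOMEscan kinase panel screen.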

Row | Compound | %Inh [%]
1 | Cl.Oc1cc(-c2nc(-c3ccccc3)[nH]c2-c2ccncc2)ccc1Cl [SB-386023] | 9
2 | O=C(NCCNc1ccnc(NCc2ccc(F)cc2)n1)c1cc2ccccc2s1 [GSK1379944] | 12
3 | CNC(=O)c1ccccc1Sc1ccc2c(/C=C/c3ccccn3)n[nH]c2c1 | 12
4 | C=CC(=O)Nc1cc2c(Nc3ccc(F)c(Cl)c3)ncnc2cc1OCCCN1CCOCC1 [GW781483] | 50
5 | CC(C)Nc1cc(-c2ccc3c(N)n[nH]c3c2)nc(N)n1 [GSK2221681] | 0
6 | Nc1nc(Nc2ccccc2)cc(-c2ccc3c(N)n[nH]c3c2)n1 [GSK2225749] | 0
7 | CN(C)CC(O)COc1ccc(Nc2nccc(-c3cnn4nc(N5CCOCC5)ccc34)n2)cc1 (stereo not shown) [GW767488] | 0
8 | Cc1cc2cn[nH]c2cc1-c1cccc2c(N)c(C(N)=O)nnc12 | 7
9 | O=C(NCCCN1CCOC1=O)c1cnc(NCc2cc(Cl)ccc2Cl)nc1NC1CCCC1 | 63
10 | CCn1c(-c2nonc2N)nc2c(C#CC(C)(C)O)nc(OCCN)cc21.Cl.Cl [GSK902056] | 0
11 | Cc1n[nH]c2ccc(-c3cc(OC[C@@H](N)Cc4ccccc4)cnc3-c3ccoc3)cc12.O=C(O)C(F)(F)F.O=C(O)C(F)(F)F [GSK507358] | 0
12 | CN(C)CCOc1ccc(-c2cc(-c3c[nH]nc3-c3ccccn3)ccn2)cc1 [GW835314] | 2
13 | Cl.Cl.NC[C@H](CC1CCCCC1)NC(=O)c1cc(Br)c(-c2ccnc3[nH]ccc23)s1 [GSK1581427] | 0

From PMC5540273 (PLoS ONE, 2017)
